Source: PubChem BioAssay AID686978 (National Center for Advancing Translational Sciences (NCATS), 2013)
Values joined by “and” are separate entries in the source; they are usually repeats but may differ in a detail not shown here. Equal values may be shown once. Hit rate of the full screen: of about 420,000 compounds, about 64,000 (15%) were called active. Not shown: some 27% with an inconclusive outcome. Calls follow the shape of the dose curve; as a rule, active = well fitted inhibition curve with a large enough effect; inconclusive = small, poorly fitted or top-dose-only effect; inactive = flat fitted curve, though single readings scatter. Only a sample is shown. A call without a number means that no potency is given here.

Assay: qHTS for Inhibitors of human tyrosyl-DNA phosphodiesterase 1 (TDP1): qHTS in cells in absence of CPT; also: nearly all actives have a fitted effect of over 55% in size
Conditions: DT40 Tdp1-/- hTDP1 cells, no CPT, ATP luminescence, 48 h; activity change, negative = growth inhibition: at 46.2 µM (top of the series)
Procedure, shortened: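 Chicken DT40 Tdp1-/- cells complemented with human TDP1, screened without camptothecin (DMSO vehicle only), 400 cells/well. Compounds pin-transferred, cells incubated at 37 °C for at least 48 hr. Growth read as ATP-dependent luminescence (CellTiter-Glo, 30 min at RT).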
Potency is read from the fitted curve at half-maximal effect.

For `CCCCCCCC[n+]1cccc(C(=O)N2c3c(nc(N)[nH]c3=O)NC(C)C2C)c1` (stereo unspecified), which Potency is on record?
Its Potency is “inactive”.

For `Cc1cc2c(c(=O)n1Cc1ccco1)C(c1ccccc1)C(C#N)=C(N)O2` (stereo unspecified), which Potency is on record?
The Potency was “inactive”.

Which Potency does the source give for `Cc1ccc(C(=O)NCCNC(=O)c2cnccn2)cc1` here?
The Potency was “inactive”.

For `CC1CCc2sc3nc(N4CCN(CCO)CC4)n4ncnc4c3c2C1` (stereo unspecified), which Potency is on record?
The Potency was “inactive”.

For `Cc1ccc(C)c(NC(=O)CSc2nnc(Cc3cccn3C)n2-c2ccc(F)cc2)c1`, which Potency is on record?
Its Potency is “inactive”.

For `Cc1ccc(C(=O)NC(=S)NCCN2CCOCC2)cc1`, which Potency is on record?
The Potency was “inactive”.

Which Potency does the source give for `Cc1ccc(C(=O)C[n+]2cc(-c3ccccc3)n3c2CCCCC3)cc1` here?
Its Potency is 3.16 µM (active) and 1.46 µM (active).

Which Potency does the source give for `O=C(CNC(=O)c1ccccc1F)OCC(=O)c1c[nH]c2ccccc12` here?
Its Potency is “inactive”.

Which Potency does the source give for `CC(=O)Nc1cccc(Nc2nc(-c3cccs3)nc3ccccc23)c1` here?
Its Potency is 8.2 µM (active).

Which Potency does the source give for `O=P(c1ccc2c(c1)OCCO2)(N1CCOCC1)N1CCOCC1` here?
The Potency was “inactive”.

With `CCN(CCCNC(=O)CCn1c(=O)[nH]c2ccsc2c1=O)c1ccccc1` as the molecule, how does the Potency read?
Its Potency is “inactive”.

Which Potency does the source give for `CC(=O)NCCc1ccc(S(=O)(=O)N(C)C2CCS(=O)(=O)C2)cc1` (stereo unspecified) here?
The Potency was “inactive”.

For `N/C(=N\OS(=O)(=O)c1cccc([N+](=O)[O-])c1)c1ccncc1`, which Potency is on record?
Its Potency is “inactive”.

Which Potency does the source give for `Fc1ccccc1OCCCCn1cncn1` here?
Its Potency is “inactive”.

For `CN1CCC(N(C)C(=O)c2ccc(Cl)c(S(=O)(=O)Nc3ccc(Cl)cc3)c2)CC1`, which Potency is on record?
Its Potency is “inactive”.

Which Potency does the source give for `O=C(COC(=O)CNC(=O)C1CCCCC1)Nc1cccc(F)c1` here?
The Potency was “inactive”.

With `Cc1ccc(C(=O)/C=C/c2c(C)nn(-c3ccccc3)c2Cl)cc1` as the molecule, how does the Potency read?
The Potency was 20.6 µM (active).

Which Potency does the source give for `COc1ccccc1CCNS(=O)(=O)c1cc2c3c(c1)C(C)C(=O)N3CCC2` (stereo unspecified) here?
The Potency was 2.91 µM (active).

With `COCC1CCN(C(=O)CCc2nnc(C3(c4ccc(Cl)cc4)CCC3)o2)C1` (stereo unspecified) as the molecule, how does the Potency read?
Its Potency is “inactive”.

For `COc1cccc(-n2c(N)cc(=O)nc2SCC(=O)Nc2cc(C)on2)c1`, which Potency is on record?
The Potency was “inactive”.

For `Cc1c(S(=O)(=O)NCc2ccccc2)c(=O)n(C)c(=O)n1C`, which Potency is on record?
The Potency was “inactive”.

Which Potency does the source give for `O=C(Cn1cnc2cc([N+](=O)[O-])ccc2c1=O)NC(=O)NCc1ccccc1` here?
The Potency was “inactive”.

For `O=C1CCCc2c1nc(-c1cccc(Cl)c1)n2O`, which Potency is on record?
The Potency was “inactive”.

For `O=C(Nc1ccccc1)c1nnsc1S(=O)(=O)c1ccc(Cl)cc1`, which Potency is on record?
The Potency was 2.59 µM (active).

Which Potency does the source give for `O=C1C(=O)N(CCCN2CCOCC2)C(c2ccc([N+](=O)[O-])cc2)/C1=C(\O)c1ccc2c(c1)OCCO2` (stereo unspecified) here?
Its Potency is “inactive”.

Which Potency does the source give for `CCC(O)C1CCN(Cc2cn(-c3ccc(OC)cc3)nc2-c2cccc(F)c2)CC1` (stereo unspecified) here?
The Potency was 20.6 µM (active).

With `CCc1n[nH]c(=S)n1/N=C/c1c[nH]c2ccc(Br)cc12` as the molecule, how does the Potency read?
Its Potency is 18.4 µM (active).

For `COc1ccc(NS(=O)(=O)c2cc3c(cc2C)N(C(C)=O)CCO3)cc1`, which Potency is on record?
The Potency was “inactive”.

With `Cc1nc(N)sc1-c1ccccc1` as the molecule, how does the Potency read?
The Potency was “inactive”.

Which Potency does the source give for `Cc1cccc(OCc2nnc(SCn3nnc4ccccc4c3=O)o2)c1` here?
Its Potency is “inactive”.

For `CN1CCN(C(=O)Cn2c(C(F)(F)F)nc3ccccc32)CC1`, which Potency is on record?
Its Potency is “inactive”.

With `CCOC(=O)CNC(=O)CSc1ncccc1-c1nc2ccccc2[nH]1` as the molecule, how does the Potency read?
The Potency was “inactive”.

With `COc1ccc(-c2nc3c4ccccc4n(CC(=O)Nc4ccc(C(C)=O)cc4)c(=O)n3n2)cc1` as the molecule, how does the Potency read?
The Potency was “inactive”.

For `Cc1ccc(OC(=O)c2cncc(Br)c2)c(C)c1`, which Potency is on record?
Its Potency is “inactive”.

With `O=C(c1cn(-c2ccccc2)nc1-c1cc2ccccc2oc1=O)N1CCOCC1` as the molecule, how does the Potency read?
Its Potency is “inactive”.

Which Potency does the source give for `COc1ccc(CC(=O)N/N=C(\C)c2ccccn2)cc1` here?
The Potency was 7.31 µM (active).

With `CC(C)(CNC(=O)c1cc(=O)[nH]c2ccccc12)N1CCOCC1` as the molecule, how does the Potency read?
Its Potency is “inactive”.

With `Cc1ccc(S(=O)(=O)N/N=C(\c2ccccc2)C2CC2)cc1` as the molecule, how does the Potency read?
Its Potency is “inactive”.

With `COc1cccc(C2=CC(=O)C[C@H](c3ccc(F)cc3)C2)c1OC` as the molecule, how does the Potency read?
The Potency was “inactive”.

With `COc1ccc(CCN=C2SCC(=O)N2C)cc1OC` as the molecule, how does the Potency read?
Its Potency is “inactive”.

For `CCSc1nc2c(c(=O)[nH]1)C(c1cccnc1)C(C(=O)OC(C)C)=C(C)N2` (stereo unspecified), which Potency is on record?
Its Potency is “inactive”.

Which Potency does the source give for `Cc1ccc(CS(=O)(=O)CCC(=O)NC2CC2)cc1` here?
Its Potency is “inactive”.

Which Potency does the source give for `COC1=CCC2([N+](=O)[O-])CN(CC(=O)O)CC1([N+](=O)[O-])C2` (stereo unspecified) here?
The Potency was “inactive”.

For `CCS(=O)(=O)n1nc(-c2ccccc2)nc1SCc1ccccc1`, which Potency is on record?
The Potency was “inactive”.

With `CC(Sc1nnc(C2CC2)n1C1CC1)C(=O)Nc1ccc(C(N)=O)cc1` (stereo unspecified) as the molecule, how does the Potency read?
Its Potency is “inactive”.

With `CSc1nsc(NC(=O)Nc2ccccc2)n1` as the molecule, how does the Potency read?
The Potency was 20.6 µM (active).

With `O=C(CSc1ncccn1)NC(=O)NCc1ccccc1` as the molecule, how does the Potency read?
Its Potency is “inactive”.

With `COc1ccc(-c2[nH][nH]c(=O)c2NC(=O)c2ccc([N+](=O)[O-])cc2)cc1` as the molecule, how does the Potency read?
The Potency was “inactive”.

Which Potency does the source give for `C/C=C/c1ccc(OCC(=O)OCC(=O)Nc2c(C)nn(-c3ccccc3)c2C)c(OC)c1` here?
Its Potency is “inactive”.

With `Cc1ccc(CNC(=O)c2ccccc2CCc2ccccc2)cc1` as the molecule, how does the Potency read?
Its Potency is “inactive”.

For `O=C(COC(=O)c1ccccc1)Nc1ccccc1Sc1ccccc1`, which Potency is on record?
The Potency was “inactive”.

Which Potency does the source give for `CCOC(=O)c1nnn(CC(=O)NC(=O)Nc2ccccc2F)c1C(=O)OCC` here?
The Potency was “inactive”.

For `CCOC(=O)c1ccc(NC(=O)CCS(=O)(=O)c2ccc(C)cc2)cc1`, which Potency is on record?
The Potency was 20.6 µM (active).

For `CCOc1ncccc1C(=O)OCC(=O)c1c[nH]c2ccccc12`, which Potency is on record?
Its Potency is “inactive”.

For `Cc1nn(Cc2ccc(F)cc2)c(C)c1NC(=O)c1cc(CC(C)C)on1`, which Potency is on record?
Its Potency is 20.6 µM (active).

Which Potency does the source give for `Cc1ccc(S(=O)(=O)c2c[nH]c3ccc(Cl)cc3c2=O)cc1` here?
The Potency was “inactive”.

For `CCN(c1ccc2c(c1)OCO2)S(=O)(=O)c1cc(Br)cc2c1N(C(=O)C1CC1)CC2`, which Potency is on record?
Its Potency is 25.9 µM (active).

Which Potency does the source give for `O=C(NCc1nnc(SCC(=O)N2CCCc3ccccc32)o1)c1ccccc1F` here?
The Potency was “inactive”.

For `CCN(CC)CCNC(=O)CCCCCn1c(=O)[nH]c2cc(C(=O)OC)ccc2c1=O`, which Potency is on record?
The Potency was “inactive”.

Which Potency does the source give for `Cn1c(=N)n(CC(O)c2ccccc2)c2ccccc21` (stereo unspecified) here?
The Potency was “inactive”.

Which Potency does the source give for `Cc1cccc(C)c1NC(=O)CCS(=O)(=O)c1cccc2nsnc12` here?
The Potency was “inactive”.

For `Cc1ccc(-c2nn(-c3ccccc3)cc2CN(Cc2ccccc2)C(=O)CCC(=O)O)o1`, which Potency is on record?
The Potency was “inactive”.

Which Potency does the source give for `COc1cc(NS(=O)(=O)c2cccs2)cc(OC)c1` here?
The Potency was “inactive”.

Which Potency does the source give for `CCOC(=O)NC(=O)CSc1nnc(SCCC(=O)O)s1` here?
The Potency was “inactive”.

For `COC(=O)Nc1nc2ccc(Sc3ccccc3)cc2[nH]1`, which Potency is on record?
Its Potency is 517 nM (active) and 286 nM (active).

For `Cn1cnc(S(=O)(=O)Nc2ccc3c(c2)OCCO3)c1`, which Potency is on record?
The Potency was “inactive”.

For `Cn1c(C(=O)O)ccc1S(=O)(=O)N(Cc1ccccc1)Cc1ccccc1`, which Potency is on record?
The Potency was “inactive”.

For `Cc1nnc(N/N=C/C2CC=CCC2)[nH]c1=O` (stereo unspecified), which Potency is on record?
The Potency was “inactive”.

For `CC(C)(C)n1nc2c(c1NC(=O)c1ccc(S(=O)(=O)N3CCCC3)cc1)CS(=O)C2` (stereo unspecified), which Potency is on record?
The Potency was “inactive”.

With `Nc1cccc(CCc2nc3ccccc3[nH]2)c1` as the molecule, how does the Potency read?
The Potency was “inactive”.

For `Cc1ccc(S(=O)(=O)N2CCN(C(=O)COC(=O)c3c(C)cc(C)cc3C)CC2)c(C)c1`, which Potency is on record?
Its Potency is 10.3 µM (active).
